This is a sample that favours compounds with a hit; in the whole collection about 7.3% have one here.
p53 reactivator: re-activators of mutant p53; H1299 p53-A138V BP100-luciferase reporter, luminescence, 24 h; actives 0.063% (n = 320,000); AID 504706; Potency, µM (titrated, usually from 92.2 µM), inactives show at the top dose activity change, positive = activation, most hits filed as activators; note: % of control where 0% means no effect; nearly all actives have a fitted effect of over 45% in size
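p53-null H1299 cells stably carrying temperature-sensitive p53-A138V and a BP100-luciferase reporter were pinned with compounds (4-point, 1:5 series) and held 24 hrs at 37 deg C. Luminescence was read 10 min after detection reagent.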
Rab9 prom act: activates the Rab9 promoter; Potency, µM (doses to about 9.22 µM), without a hit: top-dose activation, negative = inhibition, most hits filed as activators; actives 2.8% (n = 320,000); Huh7 Rab9 promoter-luciferase reporter, luminescence, 24 h; note: % of control where 0% means no effect; nearly all actives have a fitted effect of over 60% in size
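Luminescence from Amplite-detected luciferase (10 minutes, ambient) reports Rab9 promoter activation. Before that, stable Rab9-luciferase Huh7 cells (1500/well, reduced-serum OP-MEM I plus 10% FBS) were exposed to compound for 24 hours at 37C.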
FLuc counter: counter-screen for miR-21 project: firefly luciferase inhibitors or activators. P08659. purified FLuc, Km substrates, luminescence inhibition. Potency, µM (series often up to 57.5 µM), for inactives: top-dose activity change, negative = inhibition, actives largely listed as inhibitors. actives 6.9% (n = 360,000). AID 588342;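 note: plate controls were vehicle for no effect and reference inhibitor for full effect; nearly all actives have a fitted effect of over 55% in size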
Target sequence (P08659 whole entry, looked up): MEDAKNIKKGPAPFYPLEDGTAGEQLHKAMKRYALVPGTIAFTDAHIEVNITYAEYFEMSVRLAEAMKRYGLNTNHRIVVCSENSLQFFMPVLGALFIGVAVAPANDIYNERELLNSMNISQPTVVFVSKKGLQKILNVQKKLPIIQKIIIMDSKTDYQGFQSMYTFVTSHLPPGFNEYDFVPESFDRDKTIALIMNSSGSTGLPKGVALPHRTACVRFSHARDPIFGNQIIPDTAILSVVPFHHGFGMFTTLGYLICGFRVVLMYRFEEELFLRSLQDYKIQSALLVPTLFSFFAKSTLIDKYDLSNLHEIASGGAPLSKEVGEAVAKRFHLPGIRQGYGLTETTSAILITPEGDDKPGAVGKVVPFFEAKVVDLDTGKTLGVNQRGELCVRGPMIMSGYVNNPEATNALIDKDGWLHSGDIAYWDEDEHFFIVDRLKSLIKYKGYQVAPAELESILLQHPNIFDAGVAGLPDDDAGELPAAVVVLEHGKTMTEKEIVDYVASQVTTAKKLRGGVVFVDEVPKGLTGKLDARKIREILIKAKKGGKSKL
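Biochemical qHTS of compounds, final roughly 60 µM downward over six points, against 10 nM purified firefly luciferase using Km concentrations of substrates (10 uM D-luciferin, 10 uM ATP) in Tris acetate pH 7.5 buffer; luminescence output.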
SMN2 splice up: SMN2 splice variant enhancement; Potency, µM (doses to about 46.1 µM), inactives show top-dose activity change, positive = activation, actives largely listed as activators; actives 2.8% (n = 210,000); HEK293 SMN2-luciferase splicing reporter, luminescence, 30-36 h; note: % of control where 0% means no effect; nearly all actives have a fitted effect of over 55% in size
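HEK293 cells carry an SMN2 […]–luciferase reporter in which exon 7 inclusion puts luciferase in frame. Cells were plated 10-12 h before compound addition, then incubated 30-36 h at 37C. ONE-Glo luminescence was read; sodium butyrate at 4.5 mM final served as control.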
ELG1 genotoxic: genotoxicity induction in ELG1-luciferase HEK293T cells. Potency, µM (highest dose often 46 µM), without a hit: top-dose activity change, positive = activation, most hits filed as activators. HEK293T ELG1-luciferase reporter, luminescence, 16 h. actives 1.3% (n = 330,000); note: % of control where 0% means no effect; nearly all actives have a fitted effect of over 60% in size
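Screening used a luciferase reporter fused to human ELG1 in HEK293T cells. Luminescence was read on a CCD plate imager after 16 hr exposure and 30 min ONE-Glo incubation.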
NPC1 promoter act: NPC1 promoter activation. Huh7 NPC1 promoter luciferase reporter, 24 h. Potency, µM (doses to about 9.22 µM), for inactives: top-dose activation, usual class: activators. actives 2.4% (n = 320,000). AID 485313; note: % of control where 0% means no effect; nearly all actives have a fitted effect of over 60% in size
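Quantitative HTS used a cell-based reporter: Huh7 cells stably bearing the NPC1 promoter upstream of luciferase were treated with compounds for 24 h, and promoter activation was read as luminescence.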
Numbers without * were called inactive; ? = inconclusive; / = not tested or not shown; [ ] = dose if it differs, or a comment. Calls come from the whole dose curve; as a rule, active = well fitted curve in the direction sought with a large enough effect; inconclusive = small, poorly fitted or top-dose-only effect, or another doubt; inactive = no such curve, though single readings can be large; an effect the other way counts as inactive or inconclusive. Potency is the fitted concentration of half-maximal effect.

SMILES	p53 reactivator	Rab9 prom act	FLuc counter	SMN2 splice up	ELG1 genotoxic	NPC1 promoter act
COc1ccc(CNC(=O)c2cc(Nc3ccc(OC)cc3OC)nc3ccccc23)cc1	/	/	7.57µM*	4.4%	/	/
Cc1c(C)n(Cc2ccc(F)cc2)c2ccc(C(=O)Nc3ccc(Cl)cc3)cc12	/	/	-1.2%	/	/	/
COc1ccc(C(=O)N/N=C/c2ccc(SC)cc2)cc1	26.8%	3.1%	6.75µM*	10.9%	-1.6%	6.2%
CC(=O)c1ccc(N2C(=O)N(Cc3cccc(C(F)(F)F)c3)c3ccccc3S2(=O)=O)cc1	/	/	-2.1%	/	/	/
O=C(NC(=S)NC1CCS(=O)(=O)C1)c1ccccc1 (stereo unspecified)	18.3%	2.1%	4.5%	/	8.3%	-5.6%
Cc1nccn1CCCN1C(=O)CNC1=S	-8.8%	0.3%	-1.5%	-2.5%	1.5%	-2.5%
COc1ccccc1NC(=O)Cn1nnc(C(=O)Nc2ccccc2)c1N	1.0%	-3.8%	-2.8%	-17.9%	-8.0%	2.0%
COc1ccccc1N1CCN(C2CCCN(C(=O)CCc3cnn(C)c3)C2)CC1 (stereo unspecified)	-5.1%	3.3%	4.4%	/	-5.8%	6.1%
CC(C)(C)N1C(=O)c2ccc(C(=O)Nc3ccc(O)cc3)cc2C1=O	-4.7%	?	13.5µM*	/	13.2%	?
CC(=O)O[C@@H]1C(CO[Si](C)(C)C(C)(C)C)=C(Br)C(=O)[C@@H]2O[C@]12C	/	/	/	-4.3%	/	/
CC1CC(C)CN(S(=O)(=O)CC23CCC(CC2=O)C3(C)C)C1 (stereo unspecified)	0.6%	0.5%	0.2%	/	0.7%	10.2%
Cc1occc1C(=O)Nc1sc2c(c1C(N)=O)CCCCC2	?	?	2.69µM*	?	10.3µM*	?
O=C(c1cc[n+]([O-])cc1)N1CCc2c([nH]c3ccccc23)C1c1ccccc1Cl (stereo unspecified)	-2.4%	-5.1%	-1.7%	/	-3.3%	-1.5%
CC(=O)c1ccc(Nc2ccc(-c3ccccc3C)nn2)cc1	4.3%	1.58µM*	9.53µM*	11.2µM*	?	?
COc1ccccc1C(=O)Nc1cccc2nc(C)ccc12	-18.3%	7.4%	-11.0%	/	-0.8%	1.8%
CC(CNC(=O)c1ccc(Cn2c(SCc3ccccc3)nc3cccnc32)cc1)c1ccccc1 (stereo unspecified)	/	/	4.78µM*	/	/	/
O=C(CSc1nc2ccccc2nc1Cc1ccccc1)Nc1ccc2c(c1)OCO2	/	/	-1.8%	/	/	/
CCOc1ccccc1C(=O)NC(CO)C(=O)O (stereo unspecified)	-0.3%	-2.4%	8.0%	22.1%	1.5%	-0.1%
Cc1ccc(C)c(N(C)C(=O)CCNC(=O)Cn2cnc3ccccc3c2=O)c1	/	/	1.4%	-18.4%	/	/
CCN(C(=O)C1CCCN(c2ncnc3c2nc2n3CCCCC2)C1)c1cccc(C)c1 (stereo unspecified)	/	/	-9.9%	/	/	/
COC(=O)c1ccccc1S(=O)(=O)N1CCc2nc(-c3ccccc3)c3c(c2C1)CO[C@@H](C)C3	/	/	/	-4.0%[9.22 µM]	/	/
CCOC(=O)c1c(C)[nH]c(C(=O)OCC(=O)c2ccccc2)c1C	10.2%	0.447µM*	0.849µM*	/	0.92µM*	0.501µM*
C(=N\Nc1nc2ccccc2s1)/c1ccco1	?	1.26µM*	1.2µM*	1.58µM*	?	2.24µM*
Cn1c(=O)cc(C(=O)N/N=C/c2ccc(Cl)cc2)[nH]c1=O	2.8%	-4.9%	12µM*	/	-2.5%	-3.4%
CC(=O)Nc1ccc(/C=N/Nc2nncc3ccccc23)cc1	17.0%	1.12µM*	12µM*	/	15.4%	2.82µM*
SMILES	p53 reactivator	Rab9 prom act	FLuc counter	SMN2 splice up	ELG1 genotoxic	NPC1 promoter act
Cn1cccc1C(=O)NCCc1ccccc1	?	0.501µM*	4.78µM*	/	2.31µM*	0.398µM*
CCOC(=O)c1c(C)[nH]c(C(=O)COC(=O)c2ccc(O)cc2)c1C	-0.2%	29.9%	-15.2%	/	5.2%	16.1%
CC(=O)c1c(C)[nH]c(C(=O)CN2CCN(S(=O)(=O)c3ccccc3)CC2)c1C	3.7%	-7.8%	2.2%	/	-1.8%	-1.6%
CCOC(=O)/C(=C/c1ccc(N2CCC(c3ccccc3)=N2)cc1)C(C)=O	?	?	-5.9%	-69.6%	20.6µM*	?
CCOc1ccc(NC(=O)[C@@H](c2ccccc2)N2Cc3ccccc3C2=O)cc1	/	/	-5.1%	-3.0%	/	/
Cc1cc(=O)[nH]c(N/N=C/c2c(C)nn(-c3ccc(F)cc3)c2Cl)n1	-0.4%	-1.9%	-0.6%	-31.4%	-10.3%	-9.3%
O=C1NN(c2ccccc2)C(=O)/C1=C\c1coc2ccc(O)cc2c1=O	21.7%	-2.7%	?	/	1.6%	-6.2%
COc1ccc(NC(=O)Cn2c(SCc3ccc(C)cc3)nc3cccnc32)c(OC)c1	/	/	1.9µM*	/	/	/
CCC(C)(CCNC(=O)Cc1ccccc1)c1ccccc1OC (stereo unspecified)	-2.8%	-8.7%	-0.5%	/	-2.8%	-0.6%
Cc1ccc(NC(=O)c2ccccc2)cc1C	7.8%	5.6%	15.1µM*	/	7.9%	12.8%
COc1ccc(C(=O)N2CCC3(CCCN(c4cccc(-c5ccccc5)c4)C3)CC2)cc1	/	/	/	-18.9%	/	/
COc1cccc(CNC(=O)c2cc3oc4ccccc4c3n2C)c1OC	?	7.5%	?	15.8µM*	6.7%	0.3%
CCOc1ccc(NC(=O)c2ccc3c(SCC(=O)O)c4c(nc3c2)CCC4)cc1	/	/	23.9µM*	-64.8%	/	/
O=C(O)CC(CC(=O)Nc1ccc(-n2ccc(C(F)(F)F)n2)cc1)c1ccccc1 (stereo unspecified)	0.6%	-2.6%	3.2%	/	2.5%	1.7%
CC(C)N(Cc1nc(-c2ccc(Cl)cc2)no1)C(=O)c1ccc(C(C)(C)C)cc1	/	/	2.1%	-0.7%	/	/

High-throughput results as filed in PubChem BioAssay.
